Screening results: PubChem, National Center for Advancing Translational Sciences (NCATS)
Sampled rows, rich in hits. Any-hit rate of the full collection: about 9.3%.
ELG1 DNA repair – inhibitors of ELG1-dependent DNA repair in HEK293T cells | HEK293T ELG1-luciferase reporter, luminescence, 16 h; DNA damage induced by 5-fluorouridine | Potency, µM (titrated, usually from 46.1 µM), for the others: at the top dose activity change, negative = inhibition, actives largely listed as inhibitors | hit rate 2.3% among 330,000; note: % is set by controls: 0 for no effect and ±100 for the full control effect; nearly all actives have a fitted effect of over 55% in size
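Luminescence from the luciferase reporter, measured 30 min after ONE-Glo reagent at room temperature, was the read-out. Beforehand, 2,000 cells per well were exposed for 16 hr at 37 °C to 5-fluorouridine together with compound or vehicle.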
ELG1 genotoxic – induces genotoxicity in HEK293T cells with luciferase-tagged ELG1; HEK293T ELG1-luciferase reporter, luminescence, 16 h; Potency, µM (doses to about 46 µM), for the others: at the highest dose activity change, positive = activation, usual class: activators; hit rate 1.3% among 330,000; note: % of control where 0% means no effect; nearly all actives have a fitted effect of over 60% in size
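HEK293T cells expressing luciferase-tagged ELG1 were exposed to compound or DMSO vehicle for 16 hr at 37 °C and 5% CO2. Luciferase activity was then measured with ONE-Glo after 30 min at room temperature.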
SMN2 splice up – SMN2 splice variant enhancement. HEK293 SMN2-luciferase splicing reporter, luminescence, 30-36 h. Potency, µM (doses to about 46.1 µM), for inactives: at the top dose activity change, positive = activation, most hits filed as activators. hit rate 2.8% among 210,000; note: % of control where 0% means no effect; nearly all actives have a fitted effect of over 55% in size
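HEK293 cells carry an SMN2 minigene-luciferase reporter in which exon 7 inclusion puts luciferase in frame. Cells were seeded at 2000 cells/well, attached for 10-12 hours, then exposed to compounds for 30-36 hours at 37C before ONE-Glo luminescence.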
FLuc counter – firefly luciferase modulation, counter-screen for miR-21 project; P08659; purified FLuc, Km substrates, luminescence inhibition; Potency, µM (highest dose often 57.5 µM), without a hit: top-dose activity change, negative = inhibition, most hits filed as inhibitors; hit rate 6.9% among 360,000;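 note: plate controls were vehicle for no effect and reference inhibitor for full effect; nearly all actives have a fitted effect of over 55% in size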
Target sequence (P08659 whole entry, looked up): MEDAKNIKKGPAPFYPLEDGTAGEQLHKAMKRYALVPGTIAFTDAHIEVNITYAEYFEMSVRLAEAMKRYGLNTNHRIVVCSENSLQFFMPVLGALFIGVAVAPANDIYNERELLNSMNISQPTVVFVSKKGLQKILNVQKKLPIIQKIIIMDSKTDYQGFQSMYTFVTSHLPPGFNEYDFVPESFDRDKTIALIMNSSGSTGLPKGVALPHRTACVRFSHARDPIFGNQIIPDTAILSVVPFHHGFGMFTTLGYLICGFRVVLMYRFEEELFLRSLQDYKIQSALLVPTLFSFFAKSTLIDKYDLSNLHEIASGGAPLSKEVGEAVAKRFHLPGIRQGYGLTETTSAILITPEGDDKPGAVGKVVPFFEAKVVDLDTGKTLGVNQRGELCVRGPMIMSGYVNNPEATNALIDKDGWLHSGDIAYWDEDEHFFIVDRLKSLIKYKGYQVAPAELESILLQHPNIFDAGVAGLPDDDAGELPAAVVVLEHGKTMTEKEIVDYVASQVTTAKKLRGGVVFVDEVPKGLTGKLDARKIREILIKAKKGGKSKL
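Purified P. pyralis luciferase (10nM final) with 10uM D-luciferin and 10uM ATP (Km levels) in 50mM Tris acetate pH 7.5, 10mM Mg acetate, 0.01% Tween-20, 0.05% BSA; qHTS 6-point titration, ~60 µM downward; luminescence read.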
Rab9 prom act – Rab9 promoter activation; Huh7 Rab9 promoter-luciferase reporter, luminescence, 24 h; Potency, µM (titrated, usually from 9.22 µM), for inactives: at the top dose activation, negative = inhibition, usual class: activators; hit rate 2.8% among 320,000; note: % of control where 0% means no effect; nearly all actives have a fitted effect of over 60% in size
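Cell-based reporter: Huh7 stable for Rab9 promoter-driven luciferase, plated in reduced-serum medium with 10% FBS at 1500 cells/well, compound-treated 24 h at 37 °C, luminescence read after 10 min reagent.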
NPC1 promoter act – activators of NPC1 promoter | Huh7 NPC1 promoter luciferase reporter, 24 h | Potency, µM (highest dose often 9.22 µM), for the others: at the highest dose activation, actives largely listed as activators | hit rate 2.4% among 320,000 | AID 485313; note: % of control where 0% means no effect; nearly all actives have a fitted effect of over 60% in size
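Huh7 reporter cells (NPC1 promoter driving luciferase) are dosed with compound for 24 h at 37 °C, 5% CO2; luciferase detection reagent is then added and luminescence measured after 10 min at ambient temperature.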
Starred values were filed as active, the others as inactive; ? = inconclusive; / = no result given; [ ] = another dose, or the depositor's remark. Calls come from the whole dose curve; as a rule, active = well fitted curve in the direction sought with a large enough effect; inconclusive = small, poorly fitted or top-dose-only effect, or another doubt; inactive = no such curve, though single readings can be large; an effect the other way counts as inactive or inconclusive. Potency is the fitted concentration of half-maximal effect.

SMILES	ELG1 DNA repair	ELG1 genotoxic	SMN2 splice up	FLuc counter	Rab9 prom act	NPC1 promoter act
O=C(NCC(=O)N1CCC2(CC1)NCCc1[nH]cnc12)c1ccc(F)cc1	1.5%	0.1%	/	-1.2%	-1.8%	-4.2%
O=C(Cn1ccn(-c2ccc(F)c(F)c2)c(=O)c1=O)NCc1ccccc1	/	/	/	-1.2%	/	/
COc1nc(C)ccc1-c1noc(-c2ccncc2)n1	?	?	14.1µM*	13.5µM*	?	?
COc1ccc(NC2=C(c3ccc(OC)cc3)C(=O)c3ccccc32)cc1	-5.7%	5.0%	-4.5%[1.84 µM]	-2.4%	12.1%	5.8%
CCOC(=O)C1(Cc2ccccc2C)CCCN(C(=O)c2ccc3nccnc3c2)C1 (configuration not stated)	23.1µM*	-22.8%	/	-8.0%	11.5%	0.4%
Cc1ccc(NC(=O)c2ccccc2Cl)c(Cl)c1	?	19.1%	-3.7%	19µM*	?	27.2%
CC(=O)C1=C(C)NC(=O)CC1c1ccc(Br)cc1 (configuration not stated)	9.0%	-1.5%	-5.5%	5.6%	-11.4%	-3.2%
Cc1ccc(S(=O)(=O)N2CCC(C(=O)Nc3ccccc3N3CCCC3)CC2)cc1C	-11.8%	-6.8%	/	-0.1%	1.6%	8.0%
COc1c2ccc(OCC/C(C)=C/C(=O)C=C(C)C)cc2nc2occc12	17.0%	-2.8%	/	/	/	/
Brc1cc(Cc2nnc(-c3ccccc3)o2)c(Br)s1	-0.3%	-2.3%	/	-6.2%	-5.9%	1.7%
COc1ccc(Cl)cc1NC(=O)CN(C)CC(=O)Nc1c(C)n(C)n(-c2ccccc2)c1=O	18.3µM*	-5.9%	/	3.5%	-8.4%	0.3%
CC(=O)c1cccc(NC(=O)CSc2ncc3c(n2)-c2cc(Cl)ccc2N(Cc2ccccc2)S3(=O)=O)c1	/	/	/	1.2%	/	/
COc1ccc(OC)c(NC(=O)CSc2nncc3ccc(OC)c(OC)c23)c1	20.6µM*	-11.2%	/	-2.3%	-2.7%	0.6%
Cc1cc(NS(=O)(=O)c2ccc(NC(=O)/C=C/c3ccccc3)cc2)no1	-1.4%	4.1%	/	?	-0.1%	2.3%
O=C1NC(=O)/C(=C\c2ccc(OCc3cnc(Cl)s3)cc2)S1	13.0%	6.2%	14.6%	?	-2.8%	17.0%
CCOc1ccc(-c2c(C(=O)N/N=C(\C)c3cccnc3)nnn2-c2nonc2N)cc1	?	?	/	0.1%	-0.5%	-3.4%
CNc1nc(-c2ccc3c(c2)CCN3C(=O)c2ccccc2C)cs1	?	?	22.4µM*	7.57µM*	2.24µM*	3.98µM*
Cc1ccc(C2=NS(=O)(=O)N(C)C(C(=O)N3CCCCC3)=C2)cc1	-3.3%	-7.3%	/	-8.7%	1.5%	1.5%
CCC(=O)Nc1sc(C(=O)Nc2ccccc2F)c(C)c1C(=O)OC	4.2%	-1.2%	/	7.57µM*	-0.1%	0.2%
Cc1cc(NC(=O)/C=C/c2ccccc2Cl)no1	?	12.5%	?	?	2.82µM*	2.82µM*
CCCCN(C)C(=O)C1CCC(CNS(=O)(=O)c2ccc3c(c2)CC(C)N3C(=O)C2CC2)CC1 (configuration not stated)	?	-9.8%	/	-0.4%	-13.2%	-1.3%
O=[N+]([O-])c1cc(CN2CCN(c3ccccc3)CC2)c(O)c2ncccc12	4.61µM*	2.9%	-100.5%	3.0%	-48.2%	-13.0%
Cc1ccc(C)c(CSc2nnc(-c3cccnc3)o2)c1	19.1%	0.0%	-3.3%	-1.0%	9.5%	-6.8%
CC(=O)c1ccccc1NC(=O)c1ccc2c(c1)NC(=O)C(C)S2 (configuration not stated)	?	?	/	15.1µM*	?	?
O=c1c2c3nc4ccccc4nc3n(/N=C/c3ccccn3)c2ncn1-c1ccccc1	-1.9%	0.3%	/	-6.2%	-5.5%	-13.6%
SMILES	ELG1 DNA repair	ELG1 genotoxic	SMN2 splice up	FLuc counter	Rab9 prom act	NPC1 promoter act
O=C(CSc1ncc2c(n1)-c1cc(Cl)ccc1N(Cc1ccccc1)S2(=O)=O)NCc1ccccc1	/	/	/	0.4%	/	/
O=C(Nc1ccc(Cl)cc1)c1ccco1	?	?	/	16.9µM*	?	2.82µM*
COc1ccc(/C=N/NC(=O)c2cc(C)n(-c3ccccc3)c2C)cc1OC	-11.6%	7.0%	16.6%	8.49µM*	21.7%	-20.2%
O=C1CN(C(=O)c2ccccc2[N+](=O)[O-])C(c2ccccc2)c2cc(Br)ccc2N1 (configuration not stated)	18.3µM*	-3.7%	/	1.6%	0.9%	1.7%
COc1cc(/C=C/C(=O)c2ccc3c(c2)OCCO3)cc(OC)c1OC	?	-5.7%	/	?	-13.7%	-14.7%
CCCc1cc(=O)[nH]c2nnc(SCC(=O)NC3CCCCC3)n12	-5.1%	-4.8%	/	3.3%	-1.7%	-1.9%
Cc1cc(C)nc(N=Nc2c(O)n(Cc3ccc(Cl)cc3)c3ccccc23)n1	23.1µM*	0.2%	3.0%	?	-2.3%	-0.1%
Cc1ccc(Oc2ccc(NC(=O)c3ccco3)cc2)cc1	?	?	2.0%	26.9µM*	?	3.16µM*
COc1ccc(Cl)cc1NC(=O)c1cc2c(s1)-c1ccccc1OC2	/	/	-7.4%	7.2%	/	/
c1cc2[nH]snc2c2nc(C3CC3)nc12	5.8µM*	-10.3%	0.9%	?	14.2%	15.9%
Cc1ccc(NC2=C/C(=N/S(=O)(=O)c3cccs3)c3ccccc3C2=O)cc1	?	-12.6%	/	?	?	?
Cc1nn(C)c(C)c1NC(=O)c1ccccc1NC(=O)Nc1ccccc1	7.3%	-1.1%	/	16.9µM*	1.1%	-2.4%
COc1ccc(-c2csc3ncnc(N4CCN(c5ccc(OC)cc5)CC4)c23)cc1	?	-15.0%	/	3.1%	0.2%	0.5%
COc1ccc(NC(=O)CSc2nnc(NC(=O)c3ccco3)s2)cc1	?	16.6%	?	15.1µM*	15.6%	14.4%
O=c1[nH]c(CSc2ccccn2)nc2ccccc12	?	?	11.2µM*	13.5µM*	2.82µM*	2.51µM*
O=C(N/N=C/c1cc(Br)c(Br)o1)c1ccc2c(c1)OCCO2	?	4.6%	/	12µM*	2.51µM*	?
O=C(NC(=S)Nc1ccccn1)c1ccccc1	?	1.64µM*	/	7.57µM*	0.126µM*	0.316µM*
CCOC(=O)c1ccc(N=NN(C)C)cc1	?	?	/	19µM*	?	?
COc1ccc(OC)c(NC(=O)Cn2c(=O)n(CC3CCCO3)c(=O)c3cc(OC)c(OC)cc32)c1 (configuration not stated)	?	1.4%	-15.1%	-2.2%	-2.3%	-2.7%
CCn1cc(C(=O)NCCC(C)C)c(=O)c2cc(F)c(N3CCN(C(=O)c4ccco4)CC3)cc21	?	-1.3%	/	1.9%	-8.4%	-11.6%
